Cruzain inh Det – qHTS Assay for Promiscuous and Specific Inhibitors of Cruzain (with detergent); Potency, µM, for inactives: max response, negative = inhibition, usual class: inhibitors; AID 1478, 2009; purified cruzain, Z-FR-AMC fluorescence, 0.01% Triton; Cruzipain (Trypanosoma cruzi), P25779; 200,000 compounds, 0.43% hits;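 also: plate controls were neutral wells for no effect and buffer without enzyme for full effect; nearly all actives have a fitted effect of over 40% in size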
Target sequence (P25779 123-467 limits assumed): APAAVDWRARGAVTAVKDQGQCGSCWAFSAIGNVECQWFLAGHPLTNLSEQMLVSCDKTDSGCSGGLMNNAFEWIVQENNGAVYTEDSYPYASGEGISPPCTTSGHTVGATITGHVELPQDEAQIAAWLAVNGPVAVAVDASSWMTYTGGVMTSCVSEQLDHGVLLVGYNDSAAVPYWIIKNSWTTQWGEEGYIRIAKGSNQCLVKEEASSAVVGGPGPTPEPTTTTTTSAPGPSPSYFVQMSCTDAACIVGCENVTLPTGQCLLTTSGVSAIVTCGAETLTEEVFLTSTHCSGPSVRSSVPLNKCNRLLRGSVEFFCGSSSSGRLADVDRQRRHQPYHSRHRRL
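Purified cruzain (1.5 nM final) was preincubated with compounds for 15 min at room temperature in 100 mM sodium acetate pH 5.5, 5 mM DTT, 0.01% Triton X-100. Reaction started with 2 uM Z-FR-AMC; AMC fluorescence change over 60 s gave activity.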
Cruzain inh noDet – qHTS Assay for Promiscuous and Specific Inhibitors of Cruzain (without detergent); Cruzipain (Trypanosoma cruzi), P25779; purified cruzain, Z-FR-AMC fluorescence, no detergent; Potency, µM, for the others: max response, negative = inhibition, actives largely listed as inhibitors; 200,000 compounds, 2.3% hits;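 also: plate controls were enzyme without inhibitor for no effect and buffer without enzyme for full effect; nearly all actives have a fitted effect of over 40% in size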
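Detergent-free condition (0.00005% Triton X-100) in acetate buffer pH 5.5 with DTT. 1.5 nM enzyme and compound were pre-mixed 15 min, then 2 uM Z-FR-AMC substrate added; reaction progress from fluorescence change between first and third reads (60 s).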
* marks the source's active call; other numbers are inactive results; ? = inconclusive. Sampled rows, rich in hits. Any-hit rate of the full collection: about 2.4%. Calls follow the shape of the dose curve; as a rule, active = well fitted curve in the direction sought with a large enough effect; inconclusive = small, poorly fitted or top-dose-only effect, or another doubt; inactive = no such curve, though single readings can be large; an effect the other way counts as inactive or inconclusive. Potency is read from the fitted curve at half-maximal effect.

SMILES	Cruzain inh Det	Cruzain inh noDet
CC1CCN(S(=O)(=O)c2cn(CC(=O)Nc3cccc(C(F)(F)F)c3)c(=O)c3ccccc23)CC1	-5%	?
O=C(Nc1nnc(-c2ccc3c(c2)OCCO3)o1)c1ccc(Cc2ccccc2)cc1	0%	13µM*
COc1cccc(OCCn2cc(/C=N/NC(=O)c3ccncc3)c3ccccc32)c1	-11%	?
CC(=O)N=c1sc2ccccc2n1C	0%	-4%
CN(C)c1ccc(C(CNC(=O)c2ccccc2)c2c[nH]c3ccccc23)cc1 (configuration not stated)	-10%	?
O=C(Nc1ccc(Cl)cc1)Nc1ccc2c(c1)N1CCN=C1S2	?	32µM*
CNc1oc(C)nc1S(=O)(=O)c1ccc(C)cc1	-1%	-5%
CCOc1ccc(N(CC)S(=O)(=O)N2CCCC(C(=O)Nc3ccc(OC)c(Cl)c3)C2)cc1 (configuration not stated)	-5%	-12%
COc1ccc(CCNC(=O)c2cnc3scc(C)n3c2=O)cc1OC	-13%	-8%
O=c1[nH]c(CN2CCc3ccccc32)nc2scc(-c3cccs3)c12	-6%	10µM*
Cc1ccc(NC(=O)COC(=O)Cn2nc(C)c([N+](=O)[O-])c2C)c([N+](=O)[O-])c1	-2%	6%
O=C1CN(C(=O)CSc2nc3ccccc3n2CCc2ccccc2)c2ccccc2N1	-24%	-22%
O=C(CSc1nc(Cc2ccccc2)nc2ccccc12)Nc1nc2c(s1)CCCC2	-9%	25µM*
CSc1nc(NC(C)C)nc(NC(C)C)n1	3%	-8%
O=C(/C=C/c1ccc(Cl)c([N+](=O)[O-])c1)Nc1ccc(NC(=O)c2ccco2)cc1	3%	?
NC(=O)c1cn(-c2ccccc2)nc1-c1cc2ccccc2oc1=O	-3%	-1%
Fc1cccc(Nc2nc3ccccc3n3nnnc23)c1	0%	?
O=C(NC1CCCC1)c1ccc(CS(=O)(=O)c2cccc(C(F)(F)F)c2)o1	5%	14%
COc1cccc(-n2c(SCc3cc(=O)oc4cc(O)c(O)cc34)nc3ccccc3c2=O)c1	-15%	25µM*
COc1cccc(NC(=O)N(Cc2cn(C)c3ccccc23)C2CCCCC2)c1	-5%	-6%
COc1ccc(/C=C/C(=O)Nc2ccccc2C(=O)O)cc1OC	-7%	-16%
Cc1ccc2c(Cl)cc(Cl)c(OCC(=O)Nc3cccc(S(N)(=O)=O)c3)c2n1	-10%	7%
O=C(C1CCCN(S(=O)(=O)c2cnc[nH]2)C1)N(CCc1ccccc1)Cc1ccccc1 (configuration not stated)	1%	?
CCN1CCN(c2nc(-c3cccs3)nc3ccccc23)CC1	-9%	-1%
O=C(NCC#CCOCc1ccccc1)c1ccccc1	11µM*	13µM*
SMILES	Cruzain inh Det	Cruzain inh noDet
CCc1ccc(C2=Nn3c(nnc3-c3cccs3)SC2)cc1	-10%	-8%
COc1ccccc1Oc1ccc2c(c1)C(=O)N(c1ccc(O)cc1)C2=O	1%	20µM*
COc1ccc(/C=C2\N=C(SC)SC2=O)cc1OC	-5%	-6%
CCOc1ccc(CNS(=O)(=O)c2c(C(=O)N3CCC(C)CC3)c(C)n(C)c2C)cc1OC	0%	15%
Nc1[nH]nc2c1NN(c1ccc(Cl)cc1Cl)N2	-17%	20µM*
O=C(NC(=S)Nc1ccccc1N1CCOCC1)c1ccc(-c2cc(Cl)ccc2Cl)o1	-3%	10µM*
CCc1cccc2nc3c(c([Si](CC)(CC)CC)c12)Cn1c-3cccc1=O	-17%	7%
Cc1cc(Nc2cccc(C(F)(F)F)c2)n2nc(C)nc2n1	-1%	-4%
O=C1C(NS(=O)(=O)c2cccs2)=C(N2CCN(c3cccc(Cl)c3)CC2)C(=O)c2ccccc21	-2%	13µM*
Nc1nc2c(ncn2C2OC(COC(=O)c3ccccc3)C(OC(=O)c3ccccc3)C2OC(=O)c2ccccc2)c(=O)[nH]1 (configuration not stated)	-1%	7.9µM*
Cc1cccc(C2=NN(c3ccccc3)[C@@H](C(=O)N3CCOC3=O)[C@@H]2c2ccccc2)c1	-2%	?
CSCC[C@H](NC(=O)CC(C)(C)C)c1nc2ccccc2[nH]1	-1%	-6%
Cc1ccc(-c2nnc(CSc3nc4cc5c(cc4cc3C)OCO5)o2)cc1	-8%	-28%
CCc1nnc(NC(=O)CN2C(=O)c3ccccc3C2=O)s1	-1%	-1%
Cc1cc(C)nc(SCc2nnc(SCC(=O)Nc3ccc(C)c(C)c3)o2)n1	0%	4%
COc1ccc(NC(=O)CSc2nc(O)cc(=O)n2-c2ccccc2OC)cc1	?	16µM*
Cc1ccc(C(=O)Oc2coc(CSc3nnc(NC(=O)c4cccs4)s3)cc2=O)cc1	-1%	25µM*
COc1cc(NC(=O)c2cc(Cl)ccc2Cl)ccc1-c1cc2ccccc2oc1=O	-15%	20µM*
CCc1nnc(NC(=O)CSc2nc(-c3ccccc3)cc(-c3ccc(F)cc3)c2C#N)s1	3%	7.9µM*
Cc1ccc(-n2ncc3c(=O)n(Cc4cccc(Cl)c4)cnc32)cc1C	0%	15%
CCNC(=S)NNC(=O)c1cc(-c2ccc(OC)cc2)nc2ccccc12	-1%	23%
O=C(NNc1nc2cc3c(cc2s1)OCO3)c1ccc(F)cc1	-1%	7%
O=C(N/N=C\c1ccc(CNS(=O)(=O)c2ccccc2)o1)C(=O)Nc1ccc(F)cc1	1%	?
Cc1cccc(Nc2nnc(SCC(=O)Nc3cccnc3Cl)s2)c1	25µM*	16µM*
O=C(CSCc1ccccc1)N/N=C/c1ccccc1OCc1ccccc1	-1%	1%
SMILES	Cruzain inh Det	Cruzain inh noDet
CCOc1ccccc1NC(=O)C(C)Sc1cc(-c2ccccc2)nc(C)n1 (configuration not stated)	-7%	-6%
COc1ccc(NC(=O)C(C)n2nnc3sc(-c4ccccc4)cc3c2=O)cc1Cl (configuration not stated)	-12%	25µM*
CCOc1ccc(S(=O)(=O)N(CC(=O)Nc2ccc3c(c2)OCO3)c2ccc(C)cc2)cc1	-8%	1%
CCOc1ccc(NC(=O)c2sc(-n3nc(C)c(Cc4ccc(Cl)cc4)c3C)nc2C)cc1	0%	-9%
O=C(Cc1ncc(C(F)(F)F)cc1Cl)N1CCN(c2cccc(Cl)c2)CC1	-1%	-14%
Cc1ccc(NC(=O)Nc2ccc3nc(N4CCN(C)CC4)cc(C)c3c2)cc1C	-3%	13%
CCOc1cccc(C(=O)NC(=S)Nc2ccc(N3CCCC3)cc2)c1	?	32µM*
O=C1C2[C@@H](c3ccccc3)N[C@@H](c3ccccc3)C1[C@H](c1ccccc1)N[C@H]2c1ccccc1	4%	-7%
COc1ccc(NC(=O)c2cc(-c3ccccc3OC)on2)cc1	-6%	-10%
CCN(CC)c1ccc(C(=O)N2CCC(c3c[nH]c4ccccc34)(c3c[nH]c4ccccc34)CC2)cc1	-2%	10µM*

Screening results (PubChem BioAssay)
